Experiment [1] in a line: NCI Yeast Anticancer Drug Screen. Data for the rad50 strain (AID 155).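 Note: 0% = growth of vehicle-only cultures of the same strain.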 Particulars: S. cerevisiae rad50 strain growth inhibition, active compounds read high. An outline of the steps: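 Genetically altered yeast (DNA repair pathway); compound treatment; growth inhibition vs vehicle ctrl.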
Experiment [2] is described as follows: NCI Yeast Anticancer Drug Screen. Data for the mec2-1 strain (AID 157). Conditions: S. cerevisiae mec2-1 strain, active compounds read high. In a few lines: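 Vehicle-treated cultures served as reference for growth inhibition of compound-exposed mec2-1 yeast.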
The nature of experiment [3]: NCI Yeast Anticancer Drug Screen. Data for the sgs1 mgt1 strain (AID 161).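 Note: 0% = growth of cultures given vehicle only.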 Conditions: S. cerevisiae sgs1 mgt1 strain, active compounds read high. In a few lines:
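Mutant yeast exposed to compound; growth scored against vehicle-only wells.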

Experiment [4] is described as follows: NCI Yeast Anticancer Drug Screen. Data for the cln2 rad14 strain (AID 165).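 Note: 0% = growth equal to vehicle treated cultures.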 Conditions: S. cerevisiae cln2 rad14 strain, active compounds read high. In a few lines: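 Each compound was tested on cln2 rad14 yeast. Inhibition of growth was calculated against vehicle-exposed controls.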
Experiment [5] in a line: NCI Yeast Anticancer Drug Screen. Data for the bub3 strain (AID 167). Conditions: S. cerevisiae bub3 mutant strain, active compounds read high. In a few lines:
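Yeast carrying a defined mutation is treated with each compound, and growth is compared with that of vehicle-exposed cells to give inhibition.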

Experiment [6] is described as follows: NCI Yeast Anticancer Drug Screen. Data for the mlh1 rad18 strain (AID 175). Conditions: S. cerevisiae mlh1 rad18 strain growth inhibition, active compounds read high. In a few lines:
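Vehicle-treated cultures served as the reference for growth inhibition in a yeast strain carrying DNA damage repair alterations exposed to each compound.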

Setting [7] is: at 5.0 µM (retest, dose inferred, filed as 0.5).
The mark [8] stands for this setting: at 50.0 µM (retest, dose inferred, filed as 5.0).

About 79,000 compounds went through this panel and 15% of them were active in at least one assay; those are over-represented in the sample as a whole. Unmarked numbers belong to inactive results. Calls of active or inactive are those of the source. Cut-off read from the data, not from the text of the source: active = growth inhibition above about 70%; inactive = the rest.

As for `CC(=O)Nc1ccc(NC(=S)Nc2ccc(NC(C)=O)cc2)cc1`, the growth inhibition is 97% (active) in experiment [1] (setting [7]); 99% (active) in experiment [1] (setting [8]); 92% (active) in experiment [1] (at 50.0 µM); 47% in experiment [2] (setting [7]); 100% (active) in experiment [2] (setting [8]); 15% in experiment [2] (at 50.0 µM). For the same molecule, the growth inhibition is 68% in experiment [3] (setting [7]); 100% (active) in experiment [3] (setting [8]); -1.7% in experiment [3] (at 50.0 µM); 43% in experiment [4] (setting [7]); 99% (active) in experiment [4] (setting [8]); -5.1% in experiment [4] (at 50.0 µM). Further, the growth inhibition was 62% in experiment [5] (setting [7]); 100% (active) in experiment [5] (setting [8]); 0.6% in experiment [5] (at 50.0 µM); 82% (active) in experiment [6] (setting [7]); 99% (active) in experiment [6] (setting [8]); 13.8% in experiment [6] (at 50.0 µM).

Take `O=C(O)CNc1ccc2c(c1)Cc1cc(Br)ccc1-2`: the growth inhibition in experiment [1] (setting [7]) was 19%; in experiment [1] (setting [8]), 88% (active); in experiment [1] (at 50.0 µM) it was 97.2% (active); in experiment [2] (setting [7]), -1%; in experiment [2] (setting [8]), 87% (active); in experiment [2] (at 50.0 µM) it was 96.2% (active). The growth inhibition is 55% in experiment [3] (setting [7]); 98% (active) in experiment [3] (setting [8]); 97.9% (active) in experiment [3] (at 50.0 µM); -3% in experiment [4] (setting [7]); 59% in experiment [4] (setting [8]); 88.9% (active) in experiment [4] (at 50.0 µM). The growth inhibition was -1% in experiment [5] (setting [7]); 85% (active) in experiment [5] (setting [8]); 96.5% (active) in experiment [5] (at 50.0 µM); 45% in experiment [6] (setting [7]); 96% (active) in experiment [6] (setting [8]); 97.7% (active) in experiment [6] (at 50.0 µM).

For the molecule `CCOC(=O)c1ccc(N=Cc2cc(Cl)cc(Cl)c2O)cc1`, the growth inhibition in experiment [1] (setting [7]) is 67%; in experiment [1] (setting [8]), 99% (active); in experiment [1] (at 50.0 µM), 86.7% (active); in experiment [2] (setting [7]), 72% (active); in experiment [2] (setting [8]), 100% (active); in experiment [2] (at 50.0 µM), 88.5% (active). For the same molecule, the growth inhibition in experiment [3] (setting [7]) is 28%; in experiment [3] (setting [8]), 84% (active); in experiment [3] (at 50.0 µM) it was 91% (active); in experiment [4] (setting [7]) it was 37%; in experiment [4] (setting [8]), 85% (active); in experiment [4] (at 50.0 µM) it was 78.9% (active). Also, the growth inhibition was 62% in experiment [5] (setting [7]); 96% (active) in experiment [5] (setting [8]); 87.2% (active) in experiment [5] (at 50.0 µM); 52% in experiment [6] (setting [7]); 100% (active) in experiment [6] (setting [8]); 84.5% (active) in experiment [6] (at 50.0 µM).

Regarding `Cc1ccc(NC(=O)CC2SC(=Nc3ccc(Cl)cc3)NC2=O)cc1C` (stereo not given), the growth inhibition is 79% (active) in experiment [1] (setting [7]); -11% in experiment [1] (setting [8]); 99.2% (active) in experiment [1] (at 50.0 µM); 57% in experiment [2] (setting [7]); 5% in experiment [2] (setting [8]); 99.5% (active) in experiment [2] (at 50.0 µM). The growth inhibition in experiment [3] (setting [7]) is 65%; in experiment [3] (setting [8]), 0%; in experiment [3] (at 50.0 µM) it was 99.3% (active); in experiment [4] (setting [7]) it was 41%; in experiment [4] (setting [8]) it was 18%; in experiment [4] (at 50.0 µM) it was 98.3% (active). Moreover, the growth inhibition is 89% (active) in experiment [5] (setting [7]); 11% in experiment [5] (setting [8]); 99.1% (active) in experiment [5] (at 50.0 µM); 31% in experiment [6] (setting [7]); 12% in experiment [6] (setting [8]); 99.2% (active) in experiment [6] (at 50.0 µM).

For the molecule `CCOC(=O)CN1CCCC(C(=O)CC2(O)C3(Cl)C4(Cl)C5(Cl)C(Cl)(Cl)C6(Cl)C4(Cl)C2(Cl)C6(Cl)C53Cl)C1` (stereo not given), the growth inhibition in experiment [1] (setting [7]) was 62%; in experiment [1] (setting [8]), 98% (active); in experiment [1] (at 50.0 µM), 52.5%; in experiment [2] (setting [7]) it was 54%; in experiment [2] (setting [8]), 99% (active); in experiment [2] (at 50.0 µM), 49.9%. Moreover, the growth inhibition in experiment [3] (setting [7]) is 61%; in experiment [3] (setting [8]), 99% (active); in experiment [3] (at 50.0 µM) it was 55%; in experiment [4] (setting [7]), 36%; in experiment [4] (setting [8]), 99% (active); in experiment [4] (at 50.0 µM) it was 71.2% (active). Besides, the growth inhibition is 59% in experiment [5] (setting [7]); 99% (active) in experiment [5] (setting [8]); 48.5% in experiment [5] (at 50.0 µM); 87% (active) in experiment [6] (setting [7]); 99% (active) in experiment [6] (setting [8]); 50.3% in experiment [6] (at 50.0 µM).

For the molecule `O=C(Nc1ccccc1)c1ccc([N+](=O)[O-])o1`, the growth inhibition in experiment [1] (setting [7]) was 12%; in experiment [1] (setting [8]), 83% (active); in experiment [1] (at 50.0 µM), 96.3% (active); in experiment [2] (setting [7]) it was 3%; in experiment [2] (setting [8]), 73% (active); in experiment [2] (at 50.0 µM), 95.7% (active). In addition, the growth inhibition in experiment [3] (setting [7]) was 9%; in experiment [3] (setting [8]) it was 82% (active); in experiment [3] (at 50.0 µM) it was 98.6% (active); in experiment [4] (setting [7]), -2%; in experiment [4] (setting [8]), 31%; in experiment [4] (at 50.0 µM), 80.2% (active). In addition, the growth inhibition in experiment [5] (setting [7]) was 2%; in experiment [5] (setting [8]) it was 79% (active); in experiment [5] (at 50.0 µM), 91.4% (active); in experiment [6] (setting [7]), 24%; in experiment [6] (setting [8]), 91% (active); in experiment [6] (at 50.0 µM), 98.5% (active).

Turning to `COc1ccccc1C1c2cc3c(cc2OC2(OC)COC(=O)C12)OCO3` (stereo not given), the growth inhibition in experiment [1] (setting [7]) was 24%; in experiment [1] (setting [8]), 58%; in experiment [1] (at 50.0 µM), 9.85%; in experiment [2] (setting [7]) it was 22%; in experiment [2] (setting [8]), 42%; in experiment [2] (at 50.0 µM) it was 0%. Further, the growth inhibition in experiment [3] (setting [7]) was 11%; in experiment [3] (setting [8]) it was 42%; in experiment [3] (at 50.0 µM) it was 1.95%; in experiment [4] (setting [7]) it was 20%; in experiment [4] (setting [8]) it was 35%; in experiment [4] (at 50.0 µM) it was 17%. Further, the growth inhibition in experiment [5] (setting [7]) is 32%; in experiment [5] (setting [8]), 54%; in experiment [5] (at 50.0 µM) it was 17.2%; in experiment [6] (setting [7]), 23%; in experiment [6] (setting [8]), 69%; in experiment [6] (at 50.0 µM) it was 22%.

On to `CCCCCCc1ccc(O)c(Cl)c1`, for which the growth inhibition is 0% in experiment [1] (setting [7]); 28% in experiment [1] (setting [8]); 98.8% (active) in experiment [1] (at 50.0 µM); 0% in experiment [2] (setting [7]); 15% in experiment [2] (setting [8]); 94% (active) in experiment [2] (at 50.0 µM). Besides, the growth inhibition in experiment [3] (setting [7]) is -1%; in experiment [3] (setting [8]), 15%; in experiment [3] (at 50.0 µM), 77.3% (active); in experiment [4] (setting [7]), -4%; in experiment [4] (setting [8]) it was -3%; in experiment [4] (at 50.0 µM) it was 44.1%. Besides, the growth inhibition in experiment [5] (setting [7]) was -5%; in experiment [5] (setting [8]), -8%; in experiment [5] (at 50.0 µM), 57.4%; in experiment [6] (setting [7]), 0%; in experiment [6] (setting [8]), 19%; in experiment [6] (at 50.0 µM) it was 89.6% (active).

Regarding `O=C(c1ccc(Oc2ccccc2)cc1)C(C(c1ccccc1)N1CCOCC1)N1CCOCC1` (stereo not given), the growth inhibition is -5% in experiment [1] (setting [7]); 35% in experiment [1] (setting [8]); 61.1% in experiment [1] (at 50.0 µM); 12% in experiment [2] (setting [7]); 59% in experiment [2] (setting [8]); 62.9% in experiment [2] (at 50.0 µM). Moreover, the growth inhibition in experiment [3] (setting [7]) was -9%; in experiment [3] (setting [8]), 81% (active); in experiment [3] (at 50.0 µM), 88.8% (active); in experiment [4] (setting [7]), -3%; in experiment [4] (setting [8]) it was -1%; in experiment [4] (at 50.0 µM), 54.4%. Moreover, the growth inhibition in experiment [5] (setting [7]) is 0%; in experiment [5] (setting [8]), 61%; in experiment [5] (at 50.0 µM) it was 73% (active); in experiment [6] (setting [7]), 20%; in experiment [6] (setting [8]), 60%; in experiment [6] (at 50.0 µM) it was 75.4% (active).

As to `O=C(CC(=O)c1ccc(O)cc1)c1ccccc1`, the growth inhibition in experiment [1] (setting [7]) was -1%; in experiment [1] (setting [8]), 50%; in experiment [1] (at 50.0 µM), 60.8%; in experiment [2] (setting [7]), -13%; in experiment [2] (setting [8]) it was 52%; in experiment [2] (at 50.0 µM) it was 1.2%. Also, the growth inhibition in experiment [3] (setting [7]) was -1%; in experiment [3] (setting [8]) it was 66%; in experiment [3] (at 50.0 µM), 21.2%; in experiment [4] (setting [7]) it was -1%; in experiment [4] (setting [8]) it was 62%; in experiment [4] (at 50.0 µM) it was 4.5%. Besides, the growth inhibition is -6% in experiment [5] (setting [7]); 89% (active) in experiment [5] (setting [8]); 48.7% in experiment [5] (at 50.0 µM); 3% in experiment [6] (setting [7]); 86% (active) in experiment [6] (setting [8]); 58% in experiment [6] (at 50.0 µM).

These data come from PubChem BioAssay (NCI).
